± gives the standard deviation of the averaged measurements.
What was measured:
[1] = test system: DLD1; assay: cell viability (CellTiter-Glo) relative to plate median (fraction of plate median); higher = more viable cells; settings: 5 µM; treatment time 24 h; reporter: 7TFP
Method in brief: (§1)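 Library compounds were added at a final concentration of 5 µM for 24 h to colorectal cancer cells stably transduced with a lentiviral TCF/Wnt firefly luciferase reporter. Reported values are firefly luciferase or CellTiterGlo luminescence, normalised per well to the plate median. Each value averages two independent replicates.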

[2] = test system: HCT116; assay: as above; settings: 5 µM; treatment time 24 h; reporter: TCF4/Wnt
Method in brief: as §1

[3] = test system: SW480; assay: as above; settings: 5 µM; treatment time 24 h; reporter: 7TFP
Method in brief: as §1

[4] = test system: DLD1; assay: TCF/Wnt firefly luciferase reporter signal relative to plate median (fraction of plate median); higher = higher Wnt reporter signal; settings: 5 µM; treatment time 24 h; reporter: 7TFP
Method in brief: as §1

[5] = test system: SW480; assay: as above; settings: 5 µM; treatment time 24 h; reporter: 7TFP
Method in brief: as §1

Structure (SMILES) | cell viability [1] | cell viability [2] | cell viability [3] | TCF/Wnt firefly luciferase reporter signal [4] | TCF/Wnt firefly luciferase reporter signal [5]
O=C(O)c1ccccc1C(=O)Nc1ccc(S(=O)(=O)Nc2nccs2)cc1 | 1.05 ± 0.08 | 0.918 ± 0.088 | 1.004 ± 0.0085 | 1.03 ± 0.12 | 1.11 ± 0.021
CCc1ccc(CCOc2ccc(CC3SC(=O)NC3=O)cc2)nc1 (stereo not given) | 0.923 ± 0.048 | 0.904 ± 0.07 | 0.983 ± 0.096 | 1.015 ± 0.0071 | 1.07 ± 0.057
N=C(N)NC(=O)c1nc(Cl)c(N)nc1N | 0.963 ± 0.067 | 0.988 ± 0.046 | 1.01 ± 0.057 | 0.937 ± 0.024 | 1 ± 0.084
COc1cc(O)c(C(=O)c2ccccc2)cc1O | 0.889 ± 0.07 | 0.84 ± 0.17 | 1.07 ± 0.15 | 0.891 ± 0.28 | 0.845 ± 0.12
N=C(N)N/N=C/c1c(Cl)cccc1Cl | 0.976 ± 0.028 | 1.02 ± 0.042 | 1.02 ± 0.014 | 1.02 ± 0.021 | 1.05 ± 0.064
CN1C(C(=O)Nc2ccccn2)=C(O)c2ccccc2S1(=O)=O | 0.97 ± 0.057 | 0.975 ± 0.036 | 0.92 ± 0.061 | 1.1 ± 0.071 | 1.14
CCN(CCCc1ccccc1)CCCc1ccccc1 | 1 ± 0.22 | 1.06 ± 0.021 | 1.08 ± 0.035 | 1 ± 0.036 | 0.916 ± 0.055
NC(=O)NC1NC(=O)NC1=O (stereo not given) | 1.03 ± 0.014 | 1.09 ± 0.057 | 1.01 ± 0.03 | 1.02 ± 0.15 | 1.055 ± 0.0071
Cc1c2oc3c(C)ccc(C(=O)N[C@@H]4C(=O)N[C@H](C(C)C)C(=O)N5CCC[C@H]5C(=O)N(C)CC(=O)N(C)[C@@H](C(C)C)C(=O)O[C@@H]4C)c3nc-2c(C(=O)N[C@@H]2C(=O)N[C@H](C(C)C)C(=O)N3CCC[C@H]3C(=O)N(C)CC(=O)N(C)[C@@H](C(C)C)C(=O)O[C@@H]2C)c(N)c1=O | 1.06 ± 0.071 | 0.601 ± 0.18 | 1.31 ± 0.035 | 0.612 ± 0.11 | 0.802 ± 0.039
COc1cc(NS(=O)(=O)c2ccc(N)cc2)ncn1 | 0.88 ± 0.0092 | 0.9455 ± 0.005 | 0.931 ± 0.037 | 0.99 ± 0.028 | 0.941 ± 0.028
COc1cc(OC)c(-c2c(OC)cc(OC)cc2OC)c(OC)c1 | 1.015 ± 0.0071 | 0.953 ± 0.14 | 1.02 ± 0.014 | 0.926 ± 0.018 | 1.01
CCC(=O)O[C@]1(C(=O)CCl)[C@@H](C)C[C@H]2[C@@H]3CCC4=CC(=O)C=C[C@]4(C)[C@@]3(F)[C@@H](O)C[C@@]21C | 1.03 ± 0.035 | 0.9775 ± 0.0078 | 1.01 ± 0.035 | 0.896 ± 0.27 | 0.893 ± 0.027
CCN(CC)Cc1cc(Nc2ccnc3cc(Cl)ccc23)ccc1O | 0.908 ± 0.064 | 0.967 ± 0.016 | 0.946 ± 0.051 | 0.952 ± 0.17 | 0.921 ± 0.25
COc1cc2c(cc1OC)[C@@H]1Cc3ccc(OC)c(OC)c3CN1CC2 | 0.97 ± 0.085 | 0.941 ± 0.038 | 0.9275 ± 0.0035 | 1.17 ± 0.18 | 1.03 ± 0.028
Cc1cc(O)c(C)c(O)c1C(=O)O | 1 ± 0.05 | 0.927 ± 0.0085 | 0.996 ± 0.021 | 0.792 ± 0.36 | 0.949 ± 0.23
C[C@]12CC[C@@H]3c4ccc(O)cc4CC[C@H]3[C@@H]1CC[C@@H]2O | 0.914 ± 0.11 | 1.01 ± 0.098 | 0.949 ± 0.024 | 1.07 ± 0.092 | 1.02 ± 0.021
NC[C@H]1O[C@H](O[C@H]2[C@H](O)[C@@H](O[C@H]3O[C@H](CO)[C@@H](O)[C@H](N)[C@H]3O)[C@H](N)C[C@@H]2N)[C@H](N)[C@@H](O)[C@@H]1O | 1.11 ± 0.028 | 0.997 ± 0.033 | 1.02 ± 0.052 | 1.03 ± 0.035 | 1.01 ± 0.021
CC[n+]1c(-c2ccccc2)c2cc(N)ccc2c2ccc(N)cc21 | 1.1 ± 0.014 | 1.1 ± 0.057 | 1.22 | 0.96 ± 0.085 | 1.08 ± 0.12
CCOC(=O)OC(C)OC(=O)[C@@H]1N2C(=O)[C@@H](NC(=O)[C@H](N)c3ccccc3)[C@H]2SC1(C)C (stereo not given in full) | 1.05 ± 0.014 | 1.01 ± 0.071 | 1.01 ± 0.014 | 1.09 ± 0.12 | 1.08 ± 0.035
CCCCCCCC/C=C/CCCCCCCCOP(=O)([O-])OCC[N+](C)(C)C | 0.984 ± 0.052 | 0.886 ± 0.2 | 1.02 ± 0.03 | 0.986 ± 0.034 | 0.982 ± 0.018
C=C[C@@](C)(O)CCC1C(=C)CCC2[C@@](C)(CO)CCC[C@]12C (stereo not given in full) | 1.005 ± 0.0071 | 1.14 ± 0.16 | 1.1 ± 0.021 | 0.967 ± 0.017 | 1.01 ± 0.067
COc1cc(O)c(C(C)=O)c(OC)c1 | 1.12 ± 0.11 | 1.03 ± 0.059 | 1.055 ± 0.0071 | 0.978 ± 0.19 | 0.983 ± 0.11
COc1cc2cc3c4cc(OC)c(OC)cc4cc[n+]3c(C)c2cc1OC | 1 ± 0.067 | 0.959 ± 0.013 | 0.9305 ± 0.00071 | 1.05 ± 0.16 | 1.01 ± 0.097
COC(=O)c1c(OC)cc2c(c1C)Oc1c(Cl)c(OC(C)=O)c(Cl)c(C)c1C(=O)O2 | 0.935 ± 0.028 | 1.02 ± 0.088 | 0.9875 ± 0.0064 | 1.03 ± 0.042 | 0.968 ± 0.02
C1CCN2C[C@@H]3C[C@H](CN4CCCC[C@@H]34)[C@H]2C1 | 0.938 ± 0.076 | 0.9855 ± 0.0064 | 0.93 ± 0.035 | 0.883 ± 0.072 | 0.979 ± 0.03
O=c1ccc2ccccc2o1 | 0.985 ± 0.11 | 1.01 ± 0.029 | 0.976 ± 0.014 | 1.09 ± 0.014 | 0.984 ± 0.018
O=c1cc(-c2ccc(O)cc2)oc2cc(O[C@@H]3O[C@H](CO)[C@@H](O)[C@H](O)[C@H]3O)cc(O)c12 | 0.924 ± 0.044 | 1.06 ± 0.093 | 1 ± 0.038 | 1.02 ± 0.059 | 1.07 ± 0.078
C=C(C)[C@@H]1CC=C(CO)CC1 | 0.968 ± 0.1 | 0.972 ± 0.12 | 0.996 ± 0.0042 | 0.952 ± 0.016 | 0.972 ± 0.054
C[C@]12CC[C@@H]3c4ccc(O)cc4CC[C@H]3[C@@H]1C[C@@H](O)[C@@H]2O | 1.03 ± 0.035 | 1.05 ± 0.057 | 1 ± 0.035 | 1.07 ± 0.085 | 1.16 ± 0.071
C=C1[C@@H]([C@@]2(C)C=CC(=O)C(C)(C)[C@@H]2CC(=O)OC)CC[C@@]2(C)[C@H](c3ccoc3)OC(=O)[C@H]3O[C@]132 | 0.94 ± 0.021 | 1.01 ± 0.039 | 1.02 ± 0.021 | 0.978 ± 0.19 | 0.996 ± 0.048

Reference: the supplement of paper PMC6522484
